We go through 28 compounds from PubChem BioAssay AID651815 (National Center for Advancing Translational Sciences (NCATS), 2012).

The structures appear in SMILES notation. Out of some 2,100 compounds screened, about 1,100 (52%) were called active. Roughly 29% stayed inconclusive and do not appear here. Calls come from the whole dose curve; as a rule, active = well fitted inhibition curve with a large enough effect; inconclusive = small, poorly fitted or top-dose-only effect; inactive = no such curve, though single readings can be large or run the other way. The set was probably picked from earlier hits. The list shows a part of the results.
Potency is the fitted concentration of half-maximal effect.

The experiment deals with DNA dC->dU-editing enzyme APOBEC-3F (Homo sapiens) (UniProt Q8IUX4). As to the kind of experiment: qHTS for inhibitors of Vif-A3F interactions: Cherry picks counterscreen. Note: nearly all actives have a fitted effect of over 65% in size. Particulars: HeLa A3F-eYFP/Vif cells, eYFP fluorescence, 24 h; series mostly up to 46.1 µM. In short, it runs like this: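 Rescue of Vif-driven A3F-eYFP degradation read as cellular eYFP fluorescence after 24 h compound exposure (several concentrations) in stable HeLa cells; MG132 (2 mM stock) as positive control.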
DNA dC->dU-editing enzyme APOBEC-3F (Homo sapiens), sequence (Q8IUX4 whole entry, looked up): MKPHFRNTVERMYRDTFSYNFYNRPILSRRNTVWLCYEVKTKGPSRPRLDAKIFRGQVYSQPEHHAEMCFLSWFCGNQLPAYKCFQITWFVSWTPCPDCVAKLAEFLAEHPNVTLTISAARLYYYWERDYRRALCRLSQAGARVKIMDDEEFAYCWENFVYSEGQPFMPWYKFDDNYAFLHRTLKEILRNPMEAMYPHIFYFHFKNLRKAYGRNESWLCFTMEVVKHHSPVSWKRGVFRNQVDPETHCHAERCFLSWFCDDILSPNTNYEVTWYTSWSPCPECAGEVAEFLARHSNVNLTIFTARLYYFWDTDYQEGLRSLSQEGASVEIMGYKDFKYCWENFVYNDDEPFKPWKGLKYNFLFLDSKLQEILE
On the technique in general: In qHTS, concentration-response curves come from the screen itself.
Consider `O=C(O)CSc1c2ccccc2cc2ccccc12`, for which the Potency result was “inactive”.
On to `CCN(CC)c1nc(C)c(C(=S)Nc2cc([N+](=O)[O-])ccc2Cl)s1`, for which the Potency entry is “inactive”.
For the compound `COc1ccc(C(=O)N/N=C/c2cc(Br)ccc2O)cc1OC`, the Potency entry is “inactive”.
As to `CCOc1ccc(C2CC(c3c(O)c4ccccc4oc3=O)=NN2c2ccccc2)cc1OC` (stereo not drawn), the Potency was 14.6 µM (active).
As for `CCCC(=O)NC1=C(Cl)C(=O)c2ccccc2C1=O`, the entry is “inactive”; as for `CCOc1cc(C(=O)NN=C2CCCC2)cc(OCC)c1OCC`, “inactive”; as for `Cc1c(C(=O)C(=O)N2CC=C(c3ccccc3)CC2)c2ccccc2n1C`, 2.5 µM (active).
In the case of `CCOC(=O)COn1c(=O)c(-c2ccc(Br)cc2)[n+]([O-])c2ccccc21`, the Potency result is “inactive”.
In the case of `CC(=O)Nc1ccc(-c2ccnc3c2CC(C(=O)Nc2cccc(N(C)C)c2)O3)cc1` (stereo not drawn), the Potency is 12.5 µM (active).
To `O=C(N/N=C/c1ccco1)c1cc(-c2ccncc2)nc2ccccc12` belongs 6.27 µM (active); to `COc1cccc(NC(=O)c2oc3ccc(S(=O)(=O)N4CCC5(CC4)OCCO5)cc3c2C)c1`, 13 µM (active); to `Cc1c(C(=O)OC2CCCCC2)[nH]c2c1C(=O)CC(c1ccccc1Cl)C2` (stereo not drawn), 2.06 µM (active).
Consider `COc1cc(N2CCCC2)c(OC)cc1/C=C1/NC(=S)NC1=O`, for which the Potency was 1.58 µM (active).
As for `CC(CC(=O)Nc1ccc2c(c1)c(=O)n(C)n2-c1ccccc1)c1ccccc1` (stereo not drawn), the figure is 2.23 µM (active); as for `CC(=O)c1c(C)[nH]c(C(=O)Nc2ccc(Cl)cc2F)c1C`, “inactive”; as for `Cc1cc(N/N=C/c2ccc(O)cc2O)nc(-n2nc(C)cc2C)n1`, “inactive”.
As for `CN1/C(=C/C=C(/C#N)C(N)=O)C(C)(C)c2ccccc21`, the figure is 7.04 µM (active); as for `N#CC1=C(S)N(c2ccc(F)cc2)C2(CCCCC2)NC1=O`, “inactive”.
Turning to `Cc1ccc(S(=O)(=O)c2cc3ccccc3oc2=Nc2ccc3c(c2)OCO3)cc1`, the Potency result was “inactive”.
Take `COc1ccccc1OCC(=O)N/N=C/C=C/c1ccc([N+](=O)[O-])o1`: the Potency was 16.4 µM (active).
Consider `O=[N+]([O-])c1ccc(N/N=C/c2sc(N3CCOCC3)nc2-c2ccccc2)c(S(=O)(=O)Nc2ccccc2Cl)c1`, for which the Potency was 5.8 µM (active).
As to `COC(=O)COc1cccc2c(=O)n(CC(=O)NCc3ccccc3)ccc12`, the Potency was 4.44 µM (active).
With `CCOc1cc(/C=C2\N=C(SC(C)C(N)=O)N(c3ccc(OC(F)F)cc3)C2=O)ccc1O` (stereo not drawn), the Potency was 4.44 µM (active).
Take `Cc1ccc(N=C2NC(=O)/C(=C/c3cn(C)c4ccccc34)S2)cc1C`: the Potency was 15.8 µM (active).
`CCCN1CCc2c(sc(NC(=S)NC(=O)c3ccccc3)c2C#N)C1`: the Potency was 16.4 µM (active).
`Cc1ccc(-c2cn3nc(-c4ccccc4)c(-c4ccccc4)nc3n2)cc1`: the Potency is 18.4 µM (active).
With `CCOC(=O)C1=C(Cc2ccc(F)cc2)C(=O)c2ccccc2C1=O`, the Potency was 16.4 µM (active).
For `O=c1[nH]c2ccccc2nc1/C=C(\O)c1cccs1`, the Potency was 16.4 µM (active).
